PrP 5UTR inh: inhibition of PrP 5' UTR reporter expression. cell-based PrP 5' UTR mRNA reporter, plate reader. inhibition, % (test concentration not listed). 340,000 tested, 0.35% active; in the data active means inhibition above about 52%; further: 0 = median of the neutral control wells
Sa ugtP lethal: growth inhibition of ugtP-null S. aureus, primary screen, RN4220 ugtP deletion, OD600 | growth inhibition, % (test concentration not listed) | 330,000 tested, 0.54% active | 16 h; in the data active means growth inhibition above about 68%;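 further: plate controls were untreated wells for no effect and antibiotic for full effect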
PfHsp40 rescue: rescue of yeast from PfHsp40 toxicity, primary screen, S. cerevisiae, ATP luminescence | S. cerevisiae expressing PfHsp40, growth rescue | growth rescue, % at 12.5 µM | 340,000 tested, 0.68% active | AID 504582, 2011; in the data active means growth rescue above about 28%, passing the limit was not always enough; inconclusive means no clear call, values can overlap the other calls;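 further: yeast W303a lacking pdr1 and pdr3 grown in galactose medium; growth measured after three days at 30 °C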
TcdB GH inh: TcdB glycohydrolase inhibitors, primary screen, biochemical, single point, plate reader. inhibition, % at 9.99 µM. 350,000 tested, 0.24% active. TcdB glycohydrolase enzymatic assay; in the data active means inhibition above about 10%
Sa RN4220 lethal: growth inhibition of S. aureus RN4220, primary screen, OD600; 16 h; inhibition, % (test concentration not listed); 330,000 tested, 0.33% active; AID 1259311, 2017; in the data active means inhibition above about 85%;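 further: plate controls were untreated cells for no effect and reference antibiotic for full effect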
* marks the source's active call; other numbers are inactive results; ? = inconclusive; / = no result shown. A selection: hits, their analogues and other compounds. The true share with any hit is near 1.2%.

SMILES | PrP 5UTR inh | Sa ugtP lethal | PfHsp40 rescue | TcdB GH inh | Sa RN4220 lethal
Fc1ccccc1COc1ccc(Br)cc1CNCc1cccnc1 | -10.2 | -15.7 | -1.6 | 1.5 | 0.6
Cc1ccc(C(=O)COC(=O)c2cc(=O)[nH]c3ccccc23)cc1 | -28.5 | 9.3 | -0.8 | 11.2* | 7.0
C=CCOc1ccc2c(c1)CCC1C2CCC2(C)C(O)C(O)CC12 (stereo not drawn) | -49.7 | 84.4* | 5.1 | 3.0 | -7.9
Clc1cccc(Cl)c1CONC=Nc1ncnc2sccc12 | / | -13.0 | / | / | 4.6
COc1cccc(NC(=O)CN2CCN(CC(=O)Nc3ccc(F)cc3)CC2)c1 | / | 7.7 | 1.2 | 1.2 | 3.3
Cc1ccccc1CN(C)C[C@@H]1OCc2cnnn2CCCC(=O)N([C@@H](C)CO)C[C@@H]1C | / | / | / | 0.1 | /
CCCOc1ccc(Cc2c(Cl)nc(SC)nc2OC)cc1 | -11.4 | 89.2* | -0.9 | -0.1 | -3.9
Cc1cc(=O)[nH]c(SCC(=O)NNC(=O)Cc2ccccc2)n1 | -13.1 | / | -1.2 | -0.2 | /
O=C(O)c1ccc(N/N=C/c2ccc(F)c(F)c2)cc1 | -53.2 | / | 146.8* | -4.2 | /
COCC#Cc1cnc2c(c1)C(=O)N([C@@H](C)CO)C[C@H](C)[C@H](CN(C)C(=O)c1cccnc1)O2 | / | / | / | -0.2 | /
COC(=O)C1=C(c2ccc(F)cc2OCc2ccccc2)CC2CCC1N2C(=O)NCCOc1ccccc1 (stereo not drawn) | / | -9.3 | / | / | -12.5
O=C(Nc1cc(F)ccc1F)N1C[C@@H]2[C@H](c3ccccc31)[C@@H](CO)N2Cc1cccnc1 | / | / | / | -7.3 | /
C=CCN(c1ccccc1)S(=O)(=O)c1cccc(C(=O)Nc2nnc(SCC)s2)c1 | -2.3 | 5.6 | -1.3 | 1.0 | 21.4
O=C(O)/C(=C\c1ccc2ccccc2c1)c1cccc2ccccc12 | 4.2 | -26.5 | 117.4* | 3.0 | 14.2
COc1ccc(-n2sc3ccc(F)cc3c2=O)cc1 | -21.4 | / | 125.5* | -1.0 | /
Cc1cc(C(=O)N/N=C/c2cccc([N+](=O)[O-])c2)c2ccccc2n1 | -3.7 | / | 33.7* | 2.3 | /
CN1CCC(Oc2ccc(Sc3ccccc3)cc2)CC1 | -38.3 | 94.0* | 0.2 | -0.7 | -0.9
Nc1ccc(OC(=O)Nc2ccc(O)cc2)cc1 | 40.7 | 3.1 | 0.2 | 11.6* | 4.0
O=C(Nc1ccc(Br)c(C(F)(F)F)c1)c1ccccc1 | -47.2 | -23.2 | 644.4* | 1.3 | 0.6
CO[C@@H]1CN(C)C(=O)c2cc(NC(=O)C3CC3)ccc2OC[C@H](C)N(Cc2cccc(F)c2)C[C@H]1C | / | / | / | 0.1 | /
Cc1cc(C(F)F)nn1CC(=O)NC1C(=O)N2C(C(=O)O)=C(CSc3nnnn3C)CSC12 (stereo not drawn) | -13.3 | 99.6* | -2.1 | 0.0 | 99.8*
CCCCc1cc(=O)oc2c(CN3CCCC3)c(O)ccc12 | -28.8 | -3.7 | 1.2 | / | 2.2
COc1ccc(-c2c(-c3ccccc3OC)oc3ccccc23)cc1F | -21.0 | 89.1* | 0.7 | -1.2 | -4.8
Nc1ccc2oc(-c3ccccc3Cl)cc(=O)c2c1O | -22.8 | 93.6* | 7.6 | -1.7 | 14.2
CC(Oc1ccc(Cl)cc1C(N)=O)C(=O)N1CCc2ccccc21 (stereo not drawn) | -25.7 | -2.2 | 0.4 | 0.1 | 1.4
SMILES | PrP 5UTR inh | Sa ugtP lethal | PfHsp40 rescue | TcdB GH inh | Sa RN4220 lethal
C=CCN1CC(C)N(C(c2ccc(C(=O)N(CC)CC)cc2)c2cccc(OC)c2)CC1C (stereo not drawn) | / | -2.2 | / | / | 4.5
CCNC(=O)C[C@H]1CC[C@H]2[C@@H](COc3ccc(NC(C)=O)cc3C(=O)N2C)O1 | / | / | / | 7.6 | /
CN(C)C(=O)[C@H]1[C@H](CO)[C@H]2Cn3c(ccc(C4=CCCC4)c3=O)[C@@H]1N2CCC(F)(F)F | / | / | / | -1.0 | /
CCCCCc1ccc(OCCOCCn2c[n+](C)c3ccccc32)c(CCCCC)c1 | -24.9 | 100.6* | 55.3* | / | 100.5*
CCOC(=O)C1=C(c2ccccc2)NC(=O)NC1c1cc(Cl)c(O)c(OC)c1 (stereo not drawn) | -6.2 | -1.4 | -0.5 | -0.2 | 7.0
CC(=NNC(=S)N1CCC1)c1ccccn1 | 30.5 | / | 34.3* | -1.9 | /
C[C@@H]1CCCCO[C@H](CN(C)C(=O)Nc2ccc(C(F)(F)F)cc2)[C@@H](C)CN([C@H](C)CO)C(=O)c2cc(NS(=O)(=O)c3cn(C)cn3)ccc2O1 | / | / | / | 0.4 | /
CCNC(=O)C[C@@H]1CC[C@H]2[C@@H](COc3ccc(NC(C)=O)cc3C(=O)N2C)O1 | / | / | / | 15.8* | /
O=C(O)c1ccccc1NC(c1ccccc1)c1ccc2cccnc2c1O (stereo not drawn) | -12.6 | / | 322.0* | -0.6 | /
CO[C@@H]1CN(C)C(=O)c2cc(NC(C)=O)ccc2OC[C@H](C)N(CCc2ccccc2)C[C@H]1C | / | / | / | 0.3 | /
CC1c2cccc(O)c2C(O)=C2C(=O)[C@]3(O)C(O)=C(C(N)=O)C(=O)C(N(C)C)C3C(O)C21 (stereo partly drawn) | / | 99.4* | / | / | 100.2*
O=C(N/N=C/c1ccccn1)c1ccc([N+](=O)[O-])cc1Cl | -41.6 | / | 2.3 | 10.9* | /
Cc1ccc(S(=O)(=O)N2CCC(C(=O)OCC(=O)NCCc3ccccc3)CC2)cc1C | -7.5 | -0.4 | / | 16.3* | 3.6
CCCN1C[C@H](C)[C@H](OC)CN(C)C(=O)c2cc(NC(=O)c3cccc(F)c3)ccc2OC[C@H]1C | / | / | / | -1.0 | /
CN=CC1=C(O)C(C(=O)OC)C(C)(C)CC1=O (stereo not drawn) | -33.9 | 5.0 | -0.8 | 0.9 | 4.6
O=C(O)c1ccc(N/N=C/C(Br)=C/c2ccccc2)cc1 | -204.3 | / | 183.4* | -1.8 | /
COc1cccc(OC)c1C(=O)NC(C)C12CC3CC(CC(C3)C1)C2 (stereo not drawn) | -14.2 | 69.5 | 83.9* | / | 15.5
COc1ccccc1N1C(=O)C(Cl)=C(Nc2ccccc2O)C1=O | -29.7 | / | 91.9* | / | /
CC(=O)Nc1ccc2c(c1)C(=O)N(C)[C@H]1CC[C@H](CC(=O)NCC3CC3)O[C@@H]1CO2 | / | / | / | -0.7 | /
COc1ccc(-n2sc3ccccc3c2=O)cc1 | / | / | / | -2.2 | /
CC(C)NC(=O)N(C)C[C@H]1Oc2ncc(-c3ccccc3F)cc2C(=O)N([C@H](C)CO)C[C@H]1C | / | / | / | 0.0 | /
Cc1ccc(-n2nnnc2C(Cl)c2nnnn2-c2ccc(C)cc2)cc1 | -4.3 | 99.0* | ? | / | 97.3*
CCOC(=O)c1c(C(F)(F)F)cc(-c2ccc(F)cc2)nc1C | -10.9 | 94.0* | -0.3 | / | 0.6
COc1ccccc1/C=C/C=Nn1c(C2CCCCC2)n[nH]c1=S | / | -16.3 | / | / | -0.9
O=Nc1c2cc3ccccc3[nH]c-2c2ccccc12 | -82.0 | -13.8 | 54.1* | 1.1 | 2.7
SMILES | PrP 5UTR inh | Sa ugtP lethal | PfHsp40 rescue | TcdB GH inh | Sa RN4220 lethal
CCOc1ccc(NS(=O)(=O)c2cnc(Cl)c(Cl)c2)cc1 | -19.1 | -4.7 | 87.7* | / | 9.5
COc1cc(C=NNC(=O)c2ccccc2)ccc1OS(=O)(=O)c1ccccc1 | / | 89.7* | / | / | -3.4
CCOC(=O)/C(C#N)=C1/C=C(C)NC(c2ccccc2O)=N1 | / | 83.2* | -0.7 | / | 80.8
CC(=O)Nc1ccc(C=NN2C(=O)NC(C)(c3ccc(OC(F)F)cc3)C2=O)cc1 (stereo not drawn) | / | 1.1 | / | / | 4.4
O=C(NCC[C@H]1CC[C@H](NS(=O)(=O)Cc2ccccc2)[C@H](CO)O1)C1CCC1 | / | / | / | -1.4 | /
COC(=O)C1=C(c2ccc(S(C)(=O)=O)cc2)C[C@@H]2CC[C@H]1N2C(=O)N1CCCCC1 | -17.7 | / | 78.0* | 3.4 | /

Assay outcomes (PubChem)
